Inconclusive results are not listed. Active and inactive are the calls of the source. Unless noted, calls follow the shape of the dose curve; as a rule, active = well fitted curve in the direction sought with a large enough effect; inconclusive = small, poorly fitted or top-dose-only effect, or another doubt; inactive = no such curve, though single readings can be large; an effect the other way counts as inactive or inconclusive.
What was measured:
[1] = biological target: Cytochrome P450 3A4 (Homo sapiens) (UniProt P08684); assay: qHTS Assay for Activators of Cytochrome P450 3A4 (AID 885); also: nearly all actives have a fitted effect of over 65% in size; also: potency is read from the fitted curve at half-maximal effect
How it was run: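 20nM CYP3A4 + 25uM Luciferin-PPXE (=KM), 200mM KPO4; cpd 10 min RT; NADPH regen, 60 min RT; stop w/ detection buffer, 20 min; luminescence. Normalized to 57 uM ketoconazole.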

[2] = Confirmation and Secondary Assay for Modulators of Hemoglobin Beta Chain Splicing at IVS2 654 locus (AID 910);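 also: HeLa cells stably carrying EGFP split by mutant beta-globin IVS2-654 intron; % of control where 0% means no effect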
How it was run: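 HeLa cells stably expressing EGFP interrupted by β-globin IVS2-654 intron, seeded overnight in Opti-MEM/2% FCS, then treated 2 days at 37 °C. Restored splicing read as total peak GFP intensity per well by laser scanning cytometry (488 nm excitation, 500–520 nm emission); 500 nM antisense PNA as control.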

[3] = Confirmation and Secondary Assay for Modulators of Hemoglobin Beta Chain Splicing at IVS2 705 locus (AID 930);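 also: HeLa cells stably expressing the EGFP-705 splicing reporter; GFP fluorescence per well restored by corrected splicing of the IVS2-705 intron in EGFP; % of control where 0% means no effect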
How it was run: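 HeLa EGFP-705 reporter; 500 cells/well, o/n 37C 5% CO2; cpd 2 d; 488 ex/500-520 em laser scan; total peak GFP intensity/well. Ref: 500 nM […] antisense PNA.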

[4] = qHTS Assay for Lipid Storage Modulators (AID 1519; calls by dose curve; also: potency is read from the fitted curve at half-maximal effect; as to activity change, negative = inhibition: % is scaled to controls: 0 for no effect and ±100 for the full control effect); conditions: Drosophila S3 cells, BODIPY lipid droplet/cell ratio, laser cytometry, cells loaded with oleic acid; for activity change, negative = inhibition: at 57.5 µM (top of the series)
How it was run: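 Cells seeded at 5,000 per well were treated with compounds over a concentration series and loaded with oleic acid (400 uM, as added). Lipid droplet fluorescence (488 nm excitation, 500-530 nm channel) was read by laser-scanning cytometry and normalized to 20 uM Triacsin C.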

[5] = measured here: cell count channel max response
[6] = measured here: lipid channel max response

Chain of Cytochrome P450 3A4 (Homo sapiens) (P08684 whole entry, looked up): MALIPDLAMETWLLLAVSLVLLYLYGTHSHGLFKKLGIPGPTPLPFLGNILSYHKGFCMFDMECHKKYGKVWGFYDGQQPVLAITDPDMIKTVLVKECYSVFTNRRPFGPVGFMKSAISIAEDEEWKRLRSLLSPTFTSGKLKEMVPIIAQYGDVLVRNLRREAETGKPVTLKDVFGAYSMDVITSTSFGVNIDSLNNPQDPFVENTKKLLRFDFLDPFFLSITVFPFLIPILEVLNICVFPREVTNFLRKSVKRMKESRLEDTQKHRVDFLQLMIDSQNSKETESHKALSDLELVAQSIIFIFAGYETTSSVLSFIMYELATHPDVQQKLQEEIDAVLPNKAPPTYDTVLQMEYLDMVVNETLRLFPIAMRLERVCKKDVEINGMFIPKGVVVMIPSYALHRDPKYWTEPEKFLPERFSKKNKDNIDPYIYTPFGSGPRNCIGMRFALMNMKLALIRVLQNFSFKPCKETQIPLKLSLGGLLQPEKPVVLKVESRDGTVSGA

Row | SMILES | Potency [1] | Potency [2] | Potency [3] | activity change, negative = inhibition [4] | max response [4, 5] [%] | max response [4, 6] [%] | Potency [4]
1 | O=C(/C=C(\O)c1ccccc1)c1ccccc1O | inactive | inactive | inactive | -15.7% (inactive) | -12.9 | -24.5 | –
2 | CCC(C)C(=O)OC1C2CC3=C4CC(=O)OC(c5ccoc5)[C@]4(C)CCC3[C@@](C)(C2=O)C(CC(=O)OC)C1(C)C (stereo not given in full) | inactive | inactive | inactive | -2.94% (inactive) | -4.4 | -5.82 | –
3 | CC(CN(C)C)CN1c2ccccc2Sc2ccccc21 (stereo not given) | – | inactive | inactive | 6.07% (inactive) | -0.564 | 10.9 | –
4 | CC(=O)Oc1cc2c(c(C)c1OC(C)=O)CC=C1[C@]3(C)CC[C@]4(C)CC[C@@](C)(C(=O)O)CC4[C@]3(C)CC[C@]12C (stereo not given in full) | inactive | inactive | inactive | -5.08% (inactive) | -7.33 | -12.4 | –
5 | C=CCCCCCCCCCCC/C=C/C(O)COC(C)=O (stereo not given) | inactive | inactive | inactive | 8.71% (inactive) | 8.46 | 19.5 | –
6 | CC(=O)OCC1OC(Oc2cc(OC(C)=O)c3c(=O)cc(-c4ccc(OC(C)=O)cc4)oc3c2)[C@@H](OC(C)=O)C(OC(C)=O)C1OC(C)=O (stereo not given in full) | inactive | inactive | inactive | -3.32% (inactive) | -1.21 | -5.92 | –
7 | C=C(C)C1(O)OC(=O)C=C1OC (stereo not given) | – | inactive | inactive | -0.62% (inactive) | -1.24 | -2.01 | –
8 | CC1OC(OCC2OC(Oc3c(-c4ccc(O)c(O)c4)oc4cc(O)cc(O)c4c3=O)C(O)C(O)C2O)[C@@H](O)C(O)C1O (stereo not given in full) | – | inactive | inactive | 4.3% (inactive) | 4.35 | 10.1 | –
9 | COC1=CC(=O)C(C(=O)c2ccccc2)=CC1=O | inactive | inactive | inactive | 9.22% (inactive) | 13.1 | 25.8 | –
10 | CCCCCc1c2c(cc(O)c1C(=O)O)OC(=O)c1c(cc(OC)cc1C(=O)CCCC)O2 | inactive | inactive | inactive | 7.58% (inactive) | 12.3 | 21.9 | –
11 | O=c1cc(-c2ccc(O)cc2)oc2cc(OC3OC(CO)C(O)C(O)[C@H]3O[C@@H]3OC[C@@](O)(CO)C3O)cc(O)c12 (stereo not given in full) | – | inactive | inactive | 1.57% (inactive) | 23.4 | 26.6 | –
12 | CC(=O)c1c(O)c(C)c(O)c2c1OC1=CC(=O)C(C(C)=O)C(=O)C12C (stereo not given) | – | inactive | inactive | 6.96% (inactive) | 24.8 | 22.6 | –
13 | O=c1c(O)c(-c2ccccc2)oc2cccc(O)c12 | inactive | inactive | inactive | 9.45% (inactive) | 9.77 | 18.2 | –
14 | NC(C(=O)NC1C(=O)N2C(C(=O)O)=C(Cl)CSC12)c1ccccc1 (stereo not given) | inactive | inactive | inactive | 8.35% (inactive) | 18.8 | 24.9 | –
15 | COc1c(-c2coc3cc4c(cc3c2=O)CC(O)C(C)(C)O4)ccc2c1C=CC(C)(C)O2 (stereo not given) | 2510 nM (active) | inactive | inactive | – | -20.3 | -70.3 | 70.8 nM (active)
16 | Cc1cn(C2CC(N=[N+]=[N-])C(CO)O2)c(=O)[nH]c1=O (stereo not given) | – | inactive | – | 9.63% (inactive) | 4.71 | 18.1 | –
17 | COc1cc(O)c(C(=O)/C=C/c2ccccc2)c(OC)c1 | inactive | inactive | inactive | -11.9% (inactive) | 2.78 | -7.25 | –

Source: PubChem BioAssay (NCATS)
